Measured values: PubChem BioAssay AID612 (The Scripps Research Institute Molecular Screening Center, 2007)
About 420 (0.68%) of roughly 62,000 compounds were called active. The sample as a whole holds a higher share of actives than the screen did. A number with no mark means an inactive call.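 The calls were made as follows: active = inhibition above the mean of all tested compounds plus 3 SD (cut at about 43% in these data); inactive = the rest.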

biological target: 5-hydroxytryptamine receptor 1A (Homo sapiens) (UniProt P08908); experiment: human 5-HT1a receptor antagonists, primary screen, cell-based, CHO, Ga15 NFAT-bla reporter (AID 612); details: CHO 5-HT1a Ga15 NFAT-bla reporter, antagonist mode; at 10 µM; hits give high values;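 also: receptor stimulated by 5-CT agonist at 100 nM near EC80; beta-lactamase reporter measured by ratiometric fluorescence of a cleavable substrate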
Sequence (P08908 whole entry, looked up): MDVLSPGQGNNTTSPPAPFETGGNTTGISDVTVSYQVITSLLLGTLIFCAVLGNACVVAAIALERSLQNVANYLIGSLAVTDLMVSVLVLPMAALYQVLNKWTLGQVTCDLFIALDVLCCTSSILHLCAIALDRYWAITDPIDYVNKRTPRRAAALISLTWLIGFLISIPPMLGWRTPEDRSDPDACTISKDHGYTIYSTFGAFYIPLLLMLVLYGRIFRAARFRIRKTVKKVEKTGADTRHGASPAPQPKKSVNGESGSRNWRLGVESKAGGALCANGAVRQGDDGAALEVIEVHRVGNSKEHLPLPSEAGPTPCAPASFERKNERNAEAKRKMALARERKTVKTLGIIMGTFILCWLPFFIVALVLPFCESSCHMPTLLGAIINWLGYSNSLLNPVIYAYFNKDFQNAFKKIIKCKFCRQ

SMILES	inhibition
CN1C(=O)CC(N2CCN(c3ccccn3)CC2)C1=O (centres undefined)	-2.2%
CCn1c(CSc2nncn2-c2ccc(OC)cc2)nc2cc(S(=O)(=O)N(C)C)ccc21	0.4%
CCOC(=O)c1ccc(NC(=O)CSc2ncccn2)cc1	-16.8%
CN=C1SC(C(=O)O)CC(=O)N1C (centres undefined)	3.6%
Nc1nonc1-c1nc2ccccc2n1Cc1ccc(F)cc1	48% (active)
Cn1nc(-c2ccc(N3CCOCC3)c(NC(=O)c3ccccc3)c2)c2ccccc2c1=O	26.6%
Cc1cnc(NC(=O)CSc2nnc(-c3ccc(Cl)cc3Cl)n2N)s1	-1.4%
Cc1ccc(C(=O)Nc2nnc(-c3cccs3)s2)cc1C	-13.8%
CCN1CCN(Cc2nc3c(c(=O)n(C)c(=O)n3C)n2CC(=O)c2ccccc2)CC1	4.5%
Nc1ccc(-c2nnc(-c3ccc(-c4ccccc4)cc3)o2)cc1	62.6% (active)
CN1CCN(C(=O)C2C3C=CC(C3)C2C(=O)O)CC1 (centres undefined)	-4%
COc1cc2[nH]c(=S)n(CCN3CCCCC3C)c(=O)c2cc1OC (centres undefined)	2.5%
COc1ccc(C)c(Cn2c(-c3nonc3N)nc3ccccc32)c1	38.7%
COCCNC(=O)Cn1cc2c(n1)CCCCC2	-1.6%
S=C1SCN(CCN2CCOCC2)CN1Cc1ccccc1	-2.1%
O=C(O)CC(Cn1cnnn1)c1ccccc1 (centres undefined)	0.4%
CCN1CCN(c2c(Cl)cccc2NC(=O)c2ccc(Br)o2)CC1	63.5% (active)
COc1ccc(CCN2C(=O)c3[nH]nc(-c4ccccc4O)c3C2c2ccc(C)cc2)cc1OC (centres undefined)	54.6% (active)
Cc1ccnc(SCCn2c(Br)nc3c2c(=O)[nH]c(=O)n3C)n1	-4.8%
Cc1ccc(C2(c3ccc(C)cc3)NC(=O)N(Cc3c(C)noc3C)C2=O)cc1	1.9%
CCn1c(SCC(=O)Nc2nccs2)nnc1-c1ccncc1	-5%
CCCC(=O)Nc1ccc(Cl)c(NC(=O)c2ccc(Br)o2)c1	-5.8%
COc1ccc(N2CCN(C3CC(=O)N(c4ccc5c(c4)OCCO5)C3=O)CC2)cc1 (centres undefined)	-12.3%
Cc1ccc(-c2noc(CCC(=O)Nc3ccccc3N3CCN(C)CC3)n2)cc1	5.2%
O=C(Nn1cc(C(=O)N2CCN(c3ccccc3F)CC2)c2ccccc2c1=O)c1cnccn1	0.3%

SMILES	inhibition
Cc1noc(C)c1S(=O)(=O)N1CCCC(C(=O)Nc2nccs2)C1 (centres undefined)	-3.8%
COc1ccc(-c2ccc(Nc3ccc(S(=O)(=O)N4CCCC4)cc3)nn2)cc1OC	-0.9%
COc1ccccc1-n1cnc2cc(C(=O)NCC3CCCO3)ccc21 (centres undefined)	10.8%
CCn1nnc(NC(=O)c2cc(Cl)c(OC)c(Cl)c2)n1	-4.7%
CCCCOc1ccc(C(C)(O)CCN2CCOCC2)cc1 (centres undefined)	8.9%
Cc1nc(C)c2c(c1C(F)(F)F)-c1ccccc1C2(F)F	-9.3%
CCCC(=O)Nc1c(O)c2ccccc2[nH]c1=O	0.3%
Cc1noc(C)c1S(=O)(=O)NCCc1ccc(S(N)(=O)=O)cc1	-7.6%
COc1ccccc1-n1cnc2cc(NS(=O)(=O)c3ccccc3)ccc21	26.7%
COc1ccc(CNC(=O)C2CCN(S(=O)(=O)N3CCOCC3)CC2)cc1	5.7%
COc1ccc(O)c(C=Nc2cc(C)on2)c1	4.6%
Cc1ccc2c(C(=O)CN3CCCC3)c(C)[nH]c2c1	14.4%
CSCC[C@H](NC(=O)NCc1cccs1)C(=O)O	4.7%
COc1ccc(N2C(=O)C3CCCN3C2c2cccs2)cc1 (centres undefined)	19.9%
COC(=O)N1CN(C(=O)OC)CN(C(=O)OC)C1	-7%
CCOc1ccc(-c2cn(S(=O)(=O)c3cccc4nsnc34)nc2N)cc1	11.8%
N#Cc1ccc(COC(=O)Cn2nnc(-c3ccccc3)n2)cc1	7.6%
COc1ccc(C(=O)N2CCC(C(=O)Nc3cccc(C)c3)CC2)cc1OC	-2.1%
C=CCSc1nnc(Cn2c(=O)sc3ccccc32)n1C	-0.5%
O=C(c1cc(-c2cccc(O)c2)on1)N1CCc2ccccc2C1	-4.3%
CN1CCN(CC(=O)C23CC4CC(CC(C4)C2)C3)CC1	4.4%
COc1ccc(CCN(C)C(=O)C2CCCN(Cc3ccc(OC)c(OC)c3)C2)cc1OC (centres undefined)	14.7%
c1csc(-c2cn3c(n2)SCC3)c1	5.5%
Cc1ccc(Oc2ccc(N)cc2)cc1	11.4%
CCOC(=O)C1CCCN(C(=O)CN(c2ccc(OC)cc2)S(=O)(=O)c2c(C)noc2C)C1 (centres undefined)	-9.3%

SMILES	inhibition
COc1ccc(C2OC(=O)CC2C(=O)NC(C)C)cc1 (centres undefined)	-3.4%
O=C(Nc1cc(C(F)(F)F)ccc1Cl)c1cc(C2CC2)on1	2.5%
CCn1c2c(c3ccc(OC)cc31)CCCC2=O	-8.1%
COc1ccccc1-c1nc(C(F)(F)F)c(OC)o1	3.7%
Cn1c(C(=O)NCCc2ccsc2)cc2c(=O)n(C)c3ccccc3c21	-3.6%
CC(=O)c1ccc(Oc2cc(C)nc(-n3nc(C)cc3C)n2)cc1	45.2% (active)
CCC1C(C#N)=C(SC)NC2=C1C(=O)CC(C)(C)C2 (centres undefined)	0.2%
CC(c1cccnc1)N(CCN(C)C)C(=O)Nc1ccc(Cl)c(Cl)c1 (centres undefined)	3.9%
O=S(=O)(Nc1ccccc1N1CCOCC1)c1ccc(Cl)s1	4.3%
C=CCNc1nnc(C)c2ccccc12	0.9%
O=C(Nc1nsc(-c2ccccc2)n1)c1ccncc1	-6.7%
CN(C)/C=C1\C=C(c2ccccc2)OC1=O	-8.2%
COc1ccc(OC)c(C(=O)CSc2nnc(-c3cccs3)o2)c1	-4.9%
CCOC(=O)N1CCN(C(=O)C2CCCN(c3ncnc4c3sc3cccc(F)c34)C2)CC1 (centres undefined)	7.8%
Cc1cc(C)n(-c2ccc(Cl)c(C(=O)O)n2)n1	-12.6%
O=C(CSc1nnc2ccccn12)c1ccccc1	3.3%
CCN(CC)S(=O)(=O)c1cccc(C(=O)Nc2ccccc2)c1	16.2%
CN1CCN(S(=O)(=O)c2ccc(NC(=O)C3CCCO3)cc2)CC1 (centres undefined)	-0.1%
Cc1ccc(N2C(=O)CC(NCc3ccc4c(c3)OCO4)C2=O)cc1Cl (centres undefined)	-4.3%
O=C(CN1CCOCC1)Nc1c(-c2ccccc2)c2cc(Br)ccc2[nH]c1=O	-10.8%
COC(=O)c1ccc(/C=N\n2c(C)nnc2C)cc1	0.3%
Cc1ccc(C(c2nnnn2C(C)(C)C)N2CCc3ccccc3C2)cc1 (centres undefined)	-4.5%
CCN1CCN(Cc2c(O)ccc3c(=O)c(-c4ccc(OC)c(OC)c4)c(C(F)(F)F)oc23)CC1	4.3%
Cc1ccc2nc(NC(=O)C3CCN(S(=O)(=O)c4ccc5c(c4)oc(=O)n5C)CC3)sc2c1	1.8%
CCn1c(=O)cc(OCC(=O)NCCCN2CCN(c3cccc(Cl)c3)CC2)c2ccccc21	50.4% (active)

SMILES	inhibition
COc1ccc(NC(=O)c2cccc(NC(=O)c3ccco3)c2)c(OC)c1	5.2%
O=C(C1=C(O)C(=O)N(c2ncccn2)C1c1cccs1)c1ccco1 (centres undefined)	11.8%
COc1ccc(-c2nnco2)cc1OC	2%
COc1cccc(NC(=O)Nc2nnc(N3CCCCC3C)s2)c1 (centres undefined)	35.8%
Cn1c(C(=O)NCCCN2CCN(c3cccc(Cl)c3)CC2)cc2c(=O)n(C)c3ccccc3c21	47.4% (active)
COc1ccccc1NC(=O)CSc1nc2sc(C)c(C)c2c(=O)n1Cc1ccco1	19.2%
COc1ccc(-c2cc(C(F)(F)F)nc(S(C)(=O)=O)n2)cc1OC	78.1% (active)
CCc1nnc(NC(=O)c2nc3nccc(C)n3n2)s1	-1.7%
CCOc1cc(CN2CCN(C(=O)CC(C)C)CC2)ccc1OC	-2.9%
CCOc1ccc(Cn2nnc(C(=O)NCc3ccccc3)c2N)cc1	10.3%
Cc1ccc(N2C(=O)c3ccccc3C2(O)c2ncc[nH]2)cc1 (centres undefined)	3.5%
COc1ccc2[nH]c3c(=O)n(Cc4ccco4)cnc3c2c1	6%
CC(C)CCNC(=O)CN(C(=O)Cn1nnc(-c2ccc(F)cc2)n1)C1CCCC1	9.5%
CN(CCC#N)c1ncnc2scc(-c3ccccc3)c12	11.5%
O=C(NC1=NCCS1)c1ccc(Cl)s1	10.2%
Cc1c(C(=O)NCCN2CCOCC2)sc2nc(-c3ccc(F)cc3)cn12	-8%
Cc1ccc(C(=O)NC2CCN(C(=O)N3CCOCC3)CC2)cc1	-11.8%
Cc1ccc(-n2c(Cc3cccs3)nnc2SCC(=O)OC(C)C)cc1	8.6%
O=S(=O)(NCc1ccccc1Cl)c1cnc[nH]1	-4.7%
CCOc1cc(/C=N/n2cnnc2)c(Br)cc1O	-8.1%
COc1ccc(C(CNC(=O)c2cccnc2SC)N2CCOCC2)cc1 (centres undefined)	5.3%
CC1CCCC(C)N1CCCNC(=O)c1cc2c(=O)n(C)c3ccccc3c2n1C (centres undefined)	1.7%
CCOc1cc(-c2noc(CCC(=O)N3CCOCC3)n2)ccc1OC	-10.7%
Cc1cccc2nc(CNc3ccc(F)cc3)cn12	-11.2%
